Compound activity as filed in PubChem BioAssay.
GAA glycogen mod: GAA glycogen-cleavage inhibition or activation | P10253 | recombinant GAA, glycogen substrate, Amplex Red glucose oxidase fluorescence | Potency, µM (series often up to 76.4 µM), for the others: top-dose activity change, negative = inhibition, hits mostly inhibitors | 0.38% of 300,000 active | AID 2100;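 also: 0% = full enzyme reaction and -100% = no-enzyme basal signal; the screen sought inhibitors and activators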
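Recombinant human alpha-glucosidase (4 nM final) hydrolysed bovine liver glycogen (30 ug) for 40 min at 37 C in pH 5.0 citrate/phosphate with 0.01% Tween-20. Released glucose detected by glucose oxidase/Amplex Red, Ex 573/Em 610 nm. Compounds up to 77 uM; AC50 from Hill fits.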
LMNA splice mod: changes lamin A minigene splicing in HeLa cells; HeLa LMNA splicing GFP/RFP minigene ratio, 48 h; Potency, µM (highest dose often 46.1 µM), inactives show top-dose ratio change, negative = inhibition, actives largely listed as inhibitors; 0.01% of 200,000 active; active = well fitted inhibition curve with a large enough effect in the signal ratio, with a control signal flat, not every such curve was filed as active; inconclusive = small, poorly fitted or top-dose-only effect, or effect the other way, or a change in a side signal; the % refers to the signal ratio
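S3 HeLa stable clones carrying a lamin A-EGFP splicing minigene plus DsRed2 were seeded at 600 cells/well in Opti-MEM with 2% FBS, pin-dosed and incubated 48 h at 37°C. Acumen cytometry (488 nm) gave the GFP/RFP total-intensity ratio.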
GAA inh: inhibitors of human lysosomal alpha-glucosidase; P10253; 0.005% of 200,000 active; Potency, µM (doses to about 76.9 µM), for the others: at the top dose activity change, negative = inhibition, hits mostly inhibitors; AID 1466; purified human GAA, 4-MU-alpha-glucoside fluorescence;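 also: plate controls were uninhibited enzyme wells for no effect and no-enzyme background for full effect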
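Human enzyme at 4 nM with 400 uM 4-methylumbelliferyl-alpha-D-pyranoside, citrate/phosphate buffer pH 5.0, 0.005% Tween-20, 20 min at room temperature. Compounds up to 77 uM. 4-MU fluorescence (Ex 365/Em 440) read after NaOH/glycine stop; AC50 from Hill fit.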
GAA spleen mod: lysosomal alpha-glucosidase (human) modulation | 0.006% of 240,000 active | Potency, µM (series often up to 79.9 µM), without a hit: at the top dose activity change, negative = inhibition, actives largely listed as inhibitors | P10253 | AID 2112 | human spleen homogenate, 4-MU-alpha-glucoside fluorescence;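 also: 0% = enzyme with vehicle and -100% = no enzyme basal signal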
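Human spleen homogenate (1 ug) with 4-methylumbelliferyl-alpha-D-glucopyranoside (1 mM final) in 50 mM citrate/phosphate pH 5.0, 0.01% Tween-20; 40 min at 37 C. Stopped at pH 10; 4-MU fluorescence Ex 365/Em 440 nm; AC50 by Hill fit.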
N370S GC mod: N370S glucocerebrosidase modulation, Gaucher chaperone candidate | P04062 | N370S GC spleen homogenate, 4MU-glucoside fluorescence | Potency, µM (highest dose often 59.4 µM), inactives show at the top dose activity change, negative = inhibition, most hits filed as inhibitors | 0.092% of 330,000 active | AID 2101;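 also: 0% = full enzyme activity and -100% = no enzyme basal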
The depositor's hits bear a star; ? = inconclusive; . = no result given; ! = a repeat was not active; [ ] = remark or other dose. Compounds with a hit are over-represented: about 0.42% of the library has one in this group of screens. Unless noted, calls follow the shape of the dose curve; as a rule, active = well fitted curve in the direction sought with a large enough effect; inconclusive = small, poorly fitted or top-dose-only effect, or another doubt; inactive = no such curve, though single readings can be large; an effect the other way counts as inactive or inconclusive. Unless noted, % is scaled to controls: 0 for no effect and ±100 for the full control effect; potency is read from the fitted curve at half-maximal effect.

SMILES | GAA glycogen mod | LMNA splice mod | GAA inh | GAA spleen mod | N370S GC mod
Oc1ccc(NC(=S)Nc2ccc(O)cc2)cc1 | 3.14µM* | -12.7%[46 µM] | -5.3% | 4.3% | ?
Cc1c(NC(=O)OCCNC(=O)Nc2ccccc2)sc(=S)n1C | ? | -3.3% | -10.9% | 13.3% | ?
Cc1ccc(/C(O)=C/c2nc3cc(C)ccc3oc2=O)cc1 | 15.8µM* | . | . | -8.4% | 6.0%
S=C(NNC(=S)Nc1ccccc1)Nc1ccccc1 | ? | . | . | . | 1.0%
C/C(=C\C(=O)c1ccccc1)Nc1ccc(O)cc1 | 39.8µM* | -1.5% | -7.2% | -4.6% | -12.7%
O=C1CC(Nc2ccccc2)C(=O)N1c1ccc(N2CCOCC2)cc1 (centres undefined) | 6.2% | 1.0% | -8.1% | -4.6% | -24.4%
NC(=NCc1ccccc1)NC(=O)c1nc(Cl)c(N)nc1N | . | -2.8% | . | 8.91µM*! | ?
O=C(O)c1ccc(Nc2nc(-c3ccc([N+](=O)[O-])cc3)nc3ccccc23)cc1 | -8.6% | . | . | . | -5.9%
COc1cccc(-c2nnc3n2N=C(c2c(OC)cccc2OC)CS3)c1OC | . | . | . | 0.6% | -1.6%
CCOC(=O)Cc1csc(NC(=O)Cc2ccc(Cl)cc2)n1 | -3.2% | . | . | -5.6% | -9.1%
CCN1CCCc2cc(CN(CCN3CCOCC3)C(=O)Nc3ccc(C)c(C)c3)ccc21 | 11.1µM* | 0.4% | -4.8% | -0.9% | -18.6%
O=S(=O)(Nc1cc(O)cc2cccnc12)c1ccc(Cl)s1 | . | . | . | 7.4% | -5.0%
O=C1NN(c2ccccc2)C(=O)/C1=C\c1cccc(OC(=O)c2cccs2)c1 | 20µM* | 4.9% | -1.1% | -10.2% | .
CCN1CCCc2cc(CN(CCN3CCOCC3)C(=S)Nc3ccc(OC)c(OC)c3)ccc21 | ? | 7.6%[46 µM] | -3.5% | -0.3% | -20.2%
Cc1cc(C)cc(N2C(N)=NC(N)=NC2c2ccccc2F)c1 (centres undefined) | -12.1% | . | . | . | 15.8µM*
N.N.N.N.N.N.N.N.N.N.N.N.N.N.O.O.[Cl-].[Cl-].[Cl-].[Cl-].[Cl-].[Cl-].[Ru].[Ru].[Ru] | . | ? | . | 2.1% | -0.9%
Cc1cc(C)nc(Nc2cccc(C(F)(F)F)c2)n1 | -5.4%[76.3 µM] | . | . | . | -1.7%
C/C(Cl)=C/CCl | . | . | . | -2.4% | 6.3%
NCCCC[C@H](N)C(=O)N[C@@H](CCCN=C(N)N)C(=O)N1CCC[C@H]1C(=O)N1CCC[C@H]1C(=O)NCC(=O)N[C@@H](Cc1ccccc1)C(=O)N[C@@H](CO)C(=O)N1CCC[C@H]1C(=O)N[C@@H](Cc1ccccc1)C(=O)O | . | . | . | -1.2% | -1.1%
Cn1c(=O)c2sccc2n2c(CCCC(=O)Nc3ccc(F)c(F)c3)nnc12 | 2µM* | . | . | . | .
Oc1cc2c(cc1O)[C@@H](c1ccccc1)CNCC2 | 1.78µM* | 10.8% | 3.3%[15.4 µM] | 3.6% | 13.2%
c1ccc(C2[C@H]3CN(CC4CCCCC4)[C@H](c4ccccc4)C34CC2(c2cccnc2)C4)cc1 (some centres undefined) | -0.6% | . | . | 1.4% | 14.1µM*
Oc1ccc(/C=N\Nc2cc(N3CCOCC3)nc(N3CCOCC3)n2)c(O)c1 | 10µM* | ? | -11.4% | -2.1% | -11.4%
O=C1CC(Nc2ccc(N3CCOCC3)cc2)C(=O)N1c1ccccc1F (centres undefined) | 25.1µM* | -8.9% | -0.2% | 0.3% | -4.1%
CC[C@H](C)[C@H](NC(=O)[C@H](CO)NC(=O)[C@H](CC(C)C)NC(=O)[C@H](CO)NC(=O)[C@@H]1CCCN1C(=O)[C@H](CC(N)=O)NC(=O)[C@@H](N)CC(=O)O)C(=O)N[C@@H](CC(=O)O)C(=O)N[C@@H](CC(C)C)C(=O)N[C@H](C(=O)N[C@@H](Cc1ccccc1)C(=O)N[C@@H](Cc1cnc[nH]1)C(=O)N[C@@H](CC(C)C)C(=O)N[C@@H](CC(C)C)C(=O)N[C@@H](CCCNC(=N)N)C(=O)N[C@H](C(=O)N[C@@H](CC(C)C)C(=O)N[C@@H](CC(C)C)C(=O)N[C@@H](CCC(=O)O)C(=O)N[C@@H](CC(C)C)C(=O)N[C@@H](C)C(=O)N[C@@H](CCCNC(=N)N)C(=O)N[C@H](C(=O)N[C@@H](CCC(N)=O)C(=O)N[C@@H](CO)C(=O)N[C@@H](CCC(N)=O)C(=O)N[C@@H](CCCNC(=N)N)C(=O)N[C@@H](CCC(=O)O)C(=O)N[C@@H](CCCNC(=N)N)C(=O)N[C@@H](C)C(=O)N[C@@H](CCC(=O)O)C(=O)N[C@@H](CCC(N)=O)C(=O)N[C@@H](CC(N)=O)C(=O)N[C@@H](CCCNC(=N)N)C(=O)N[C@H](C(=O)N[C@H](C(=O)N[C@@H](Cc1ccccc1)C(=O)N[C@@H](CC(=O)O)C(=O)N[C@@H](CO)C(=O)N[C@H](C(N)=O)C(C)C)[C@@H](C)CC)[C@@H](C)CC)[C@@H](C)O)[C@@H](C)O)[C@@H](C)O | . | . | . | 7.3% | -3.5%
COc1cccc(C2CC(=O)Nc3c2c(=O)[nH]c2nc4ccccc4n32)c1 (centres undefined) | 39.8µM* | . | . | . | .
O=[N+]([O-])c1ccc(N/N=C/c2ccc[nH]2)cc1 | 7.94µM* | ? | 0.9% | -11.5% | .
Oc1ccc2ccc3[nH]cnc3c2c1 | -6.5% | ? | -4.6% | 6.5% | -7.1%
